# Data published in PubChem BioAssay AID1942 (Johns Hopkins Ion Channel Center, 2009).
# Out of some 2,400 compounds screened, about 580 (24%) were called active.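 How the source made its calls: active means activity change at or above the mean plus 3 SD of buffer wells without dofetilide, per plate; inactive means the rest.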 These entries were drawn from the full list.
# Molecular target: Potassium voltage-gated channel subfamily KQT member 2 (Rattus norvegicus) (UniProt O88943)
# Test: KCNQ2 potentiation in CHO cells – cell-based, FluxOR thallium flux, counter-screen for hERG block protector project, confirmation (AID 1942);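 further: normalized value minus buffer-control mean plus three SD of buffer wells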
# Details: FluxOR thallium flux fluorescence, at 10 µM, hits give high values
# Potassium voltage-gated channel subfamily KQT member 2 (Rattus norvegicus), sequence (O88943 whole entry, looked up): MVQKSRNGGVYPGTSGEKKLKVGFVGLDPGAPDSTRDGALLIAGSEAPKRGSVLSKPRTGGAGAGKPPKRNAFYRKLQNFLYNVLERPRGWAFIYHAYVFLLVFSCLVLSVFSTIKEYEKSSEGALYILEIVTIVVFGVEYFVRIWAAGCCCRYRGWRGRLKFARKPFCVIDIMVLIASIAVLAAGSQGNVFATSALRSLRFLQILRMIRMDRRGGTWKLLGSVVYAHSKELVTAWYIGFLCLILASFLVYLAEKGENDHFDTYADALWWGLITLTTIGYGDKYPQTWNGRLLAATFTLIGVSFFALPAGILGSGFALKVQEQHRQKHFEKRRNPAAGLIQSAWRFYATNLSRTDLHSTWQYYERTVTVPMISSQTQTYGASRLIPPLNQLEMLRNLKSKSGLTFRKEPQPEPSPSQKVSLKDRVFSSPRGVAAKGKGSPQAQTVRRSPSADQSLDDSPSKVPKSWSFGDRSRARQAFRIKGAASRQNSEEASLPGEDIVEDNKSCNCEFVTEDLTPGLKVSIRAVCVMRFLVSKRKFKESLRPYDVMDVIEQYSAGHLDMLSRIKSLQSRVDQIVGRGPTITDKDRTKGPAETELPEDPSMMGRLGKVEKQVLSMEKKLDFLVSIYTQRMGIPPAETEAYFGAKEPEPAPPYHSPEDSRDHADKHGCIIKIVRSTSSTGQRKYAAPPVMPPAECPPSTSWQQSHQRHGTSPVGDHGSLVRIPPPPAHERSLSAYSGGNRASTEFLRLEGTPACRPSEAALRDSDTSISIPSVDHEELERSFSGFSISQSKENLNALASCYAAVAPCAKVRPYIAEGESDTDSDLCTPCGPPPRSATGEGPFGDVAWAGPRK
row,SMILES,"activity change, less the hit threshold"
1,COC(=O)/C=C1\S/C(=N/N=C/c2ccco2)NC1=O,-11% (inactive)
2,S=C(NCc1ccco1)N1CCN(c2nc(-c3ccccc3)cs2)CC1,-24.1% (inactive)
3,CCCOc1ccc(-c2c(=O)n(O)c3ccccc3[n+]2[O-])cc1,71.1% (active)
4,O=C(NC(=S)N(Cc1ccccc1)Cc1ccccc1)c1ccccc1F,38.8% (active)
5,CCC(=O)Nc1nnc(-c2ccccn2)o1,-22.5% (inactive)
6,C=CCNC(=S)Nc1nc2c(cc1C(=O)OCC)CCCC2,1.1% (active)
7,CCCNc1c(NS(=O)(=O)c2cccc(C#N)c2)c(=O)oc2ccccc12,-15.8% (inactive)
8,O=c1[nH]c(C(Cl)(Cl)Cl)nc2ccc3ccccc3c12,15.1% (active)
9,CCOc1ccc2nc(/N=C/c3nc(-c4ccc(Br)cc4)oc3O)sc2c1,-9.3% (inactive)
10,CCN(C(=S)NC(=O)c1ccccc1Br)C1CCCCC1,62.1% (active)
11,COc1ccc(CCNC(=O)c2ccc3c(c2)OCO3)cc1,-18% (inactive)
12,COc1ccccc1NC(=O)C1CCCN1C(=O)NCc1ccccc1 (stereo not drawn),-24.2% (inactive)
13,CCCCOc1ccc(CC(=O)NCC(=O)O)cc1,-16.8% (inactive)
14,O=C(COc1ccccc1Cl)NC(=S)Nc1ccccc1N1CCCC1,-15.7% (inactive)
15,Nc1ccc(C(=O)OCC(=O)N2CCN(C(=O)c3ccco3)CC2)cc1[N+](=O)[O-],-23.4% (inactive)
16,Fc1ccccc1N1CCN(c2cnc3ccccc3n2)CC1,-14.5% (inactive)
17,NC(=O)C1CCN(C(=O)CCC(=O)c2ccc(F)cc2)CC1,-12.6% (inactive)
18,CCOc1ccc(S(=O)(=O)N2CCN(Cc3ccc4c(c3)OCO4)CC2)cc1C,-28.7% (inactive)
19,Cc1noc(C)c1CSc1ncnc2sc3c(c12)CCCCC3,14.8% (active)
20,O=C(NC(=S)N(CC1CCC1)CC1CCCO1)c1cccc([N+](=O)[O-])c1 (stereo not drawn),39.6% (active)
21,CN1C(=O)/C(=N\OC(=O)c2cccc3ccccc23)c2ccccc21,-9.4% (inactive)
22,CCOC(=O)N1CCN(C(=O)CN(c2ccc(OCC)cc2)S(C)(=O)=O)CC1,-17.4% (inactive)
23,O=C1OCCC1Sc1nc2ccccc2c(=O)n1Cc1ccc(F)cc1 (stereo not drawn),-2% (inactive)
24,Cc1cc(C)cc(-n2c(C)cc(/C=N/NC(=O)CN(c3c(C)cccc3C)S(C)(=O)=O)c2C)c1,-19.4% (inactive)
25,COc1ccc(NC(=O)CSCC(=O)Oc2c(OC)cccc2OC)cc1,-22.1% (inactive)
26,CC(NS(=O)(=O)c1ccccc1)C(N)=O (stereo not drawn),-21.1% (inactive)

row,SMILES,"activity change, less the hit threshold"
1,O=C(COC(=O)c1cccs1)NCCN1C(=O)CSC1=O,-22% (inactive)
2,O=C(COc1ccc(S(=O)(=O)NCc2ccccc2)cc1Cl)NCC1CCCO1 (stereo not drawn),-14.4% (inactive)
3,Cc1ccc(S(=O)(=O)n2cnc3ccccc32)c(C)c1,-9% (inactive)
4,CC(C1CC2CCC1C2)n1c(-c2cccs2)n[nH]c1=S (stereo not drawn),-7.9% (inactive)
5,CC(C)(C)NS(=O)(=O)c1ccc(NC(=O)c2cc(-c3ccccc3)nc3ccccc23)cc1,-22% (inactive)
6,O=C(N/N=C/c1ccc(Sc2ccccn2)o1)c1cc2ccccc2cc1O,-4.5% (inactive)
7,COc1cc(/C=C2/OC(=O)c3cc([N+](=O)[O-])ccc32)cc(OC)c1OC,-15.4% (inactive)
8,CN(Cc1cccc(C(F)(F)F)c1)Cc1nc(-c2cnccn2)no1,-21.7% (inactive)
9,O=C(NC(=S)Nc1ccccc1N1CCCCC1)c1cccs1,-23.1% (inactive)
10,CCC(C)c1ccccc1NC(=S)NC(=O)c1ccco1 (stereo not drawn),60.2% (active)
11,O=C(COc1cccc(-n2cnnn2)c1)Nc1ccc([N+](=O)[O-])cc1,-13.3% (inactive)
12,COc1ccc(C(=O)NNC(=O)C(=O)Nc2ccc(C)cc2)cc1,22.4% (active)
13,CCC(=O)N1CCCc2ccccc21,-20.5% (inactive)
14,CC/C(=N\NC(=O)c1nnn(-c2nonc2N)c1-c1cccs1)c1ccccc1,-13.9% (inactive)
15,Cc1ccc(C)c(NC(=S)c2nc3ccccc3s2)c1,-7.6% (inactive)
16,CCOC(=O)c1c(/N=C/C2=C(O)CCCC2=O)sc2c1CCCC2,-20.8% (inactive)
17,CCc1ccc(C(C)NC(=O)C2CCCC2)cc1 (stereo not drawn),14.8% (active)
18,CCC(=O)N1CCN(c2nc(CC)nc3sc4c(c23)CCCC4)CC1,-43.7% (inactive)
19,CCn1ncc(Cl)c1C(=O)NC(=S)Nc1ccccc1Br,29.9% (active)
20,COc1ccc(C(=O)N2CCN(Cc3ccc4c(c3)OCO4)CC2)cc1[N+](=O)[O-],-19.3% (inactive)
21,S=c1[nH]cnc2scc(-c3ccccc3)c12,44.9% (active)
22,C=CCn1c(N2CCCCCC2)nc2c1c(=O)n(C)c(=O)n2C,-13.9% (inactive)
23,Cc1ccc(C(C)C)cc1OCC(=O)Nc1ccc(N2CCCCC2)cc1,-13.5% (inactive)
24,Cc1ccc(N2CCN(C(=O)N3CCCC3)CC2)cc1C,3.3% (active)
25,O=C(O)CCCCCNc1nc(=S)[nH]c2ccccc12,-0.8% (inactive)
26,COc1cc(NC(=O)CCCOc2ccc(Cl)cc2Cl)c(C(=O)O)cc1OC,-18.7% (inactive)

row,SMILES,"activity change, less the hit threshold"
1,CCCCn1c(-c2csc(C(C)C)c2)n[nH]c1=S,6.8% (active)
2,CNC(=O)c1ccc(NC(=O)CN2c3cccc4cccc(c34)S2(=O)=O)cc1,-18.1% (inactive)
3,CCCCc1c(O)nc(SCC(=O)N2CCOCC2)[nH]c1=O,-9.9% (inactive)
4,COc1ccccc1C(=O)NNC(=O)C(=O)NCc1ccccc1,18.8% (active)
5,C/C(=N/NC(=O)c1cc2ccccc2cc1O)c1ccco1,72.8% (active)
6,Cc1ccc(-n2ncc3c2CCCC3NC(=O)c2csnn2)cc1C (stereo not drawn),-24.7% (inactive)
7,C=CCc1cc(Cl)ccc1OCCOCCN(C)C,-18.7% (inactive)
8,COc1ccc(OC(=O)Cc2cccc3ccccc23)cc1,-8.5% (inactive)
9,Cc1nn(C)c(C(=O)NC(=S)Nc2ccc([N+](=O)[O-])cc2)c1Cl,7.5% (active)
10,C/C(=N\NC(=O)c1cc2ccccc2cc1O)c1cc2ccccc2o1,82% (active)
11,CCOC(=O)C1=C(O)/C(=C/c2ccc(OCC(=O)O)c(OC)c2)SC1=Nc1ccc(OCC)cc1,-27.2% (inactive)
12,O=C(Nc1ccsc1C(=O)O)c1ccccc1Cl,-14.7% (inactive)
13,CCSC(=S)c1c(C)[nH]n(-c2ccccc2)c1=O,-4.2% (inactive)
14,CCCCNC(=O)COC(=O)c1ccc(NC(C)=O)cc1,-20.3% (inactive)
15,CC(NC(=O)c1ccc(Br)cc1)c1ccc2c(c1)CCCC2 (stereo not drawn),33.3% (active)
16,CCN1C(=O)C2(/C(=C(\O)c3ccc4c(c3)OCCO4)C(=O)C(=O)N2CCCOC)c2ccccc21 (stereo not drawn),-12.7% (inactive)
17,COc1ccccc1/C=C1\SC(=S)N(NS(=O)(=O)c2ccc(C)cc2)C1=O,-24.5% (inactive)
18,C/C(=C\C(=O)c1ccccc1)NNC(=O)c1ccc(Cl)cc1,-3.2% (inactive)
19,Cc1ccc(NC(=S)c2nc3ccccc3s2)cc1,-9.6% (inactive)
20,O=C(NC(=S)N1CCN(c2ccc(F)cc2)CC1)c1cccs1,25.4% (active)
21,S=c1[nH]c2ccc(Cl)cc2s1,101% (active)
22,Oc1ccc(/C=N/Nc2nccnc2Cl)c(O)c1,6.2% (active)
23,Cc1ccc(CNC(=O)CN(C(=O)C2(C)CC(=O)N=C3C=CC=CN32)c2ccccc2F)cc1 (stereo not drawn),-10.9% (inactive)
24,NS(=O)(=O)c1ccc(NC(=O)c2ccc(S(=O)(=O)N3CCc4ccccc43)cc2)cc1,-7.3% (inactive)
25,CCOC(=O)c1cnc(-n2nc(C)cc2C)nc1Nc1cccc(C(=O)O)c1,-13.4% (inactive)
26,O=C(c1cccs1)N1CCN=C1SCc1ccccc1,-22.6% (inactive)

row,SMILES,"activity change, less the hit threshold"
1,CC(NC(=O)c1ccncc1)C(C)(C)C (stereo not drawn),2.9% (active)
2,C/C(O)=C/c1nc2ccccc2[nH]c1=O,-16.5% (inactive)
3,CCCSC(=S)c1c(C)[nH]n(-c2ccccc2)c1=O,49.7% (active)
4,O=C(Nc1nc2c(F)cc(F)cc2s1)C1COc2ccccc2O1 (stereo not drawn),-25.7% (inactive)
5,CCCN(CC(=O)Nc1ccccc1C)C(=O)CCl,-25.4% (inactive)
6,O=C(NNC(=S)Nc1ccccc1)c1cccc(S(=O)(=O)N2CCOCC2)c1,-7.9% (inactive)
7,O=C(CCC1CCCC1)NNC(=O)c1cccc(Cl)c1,11.7% (active)
8,O=C(Nc1ccc(-c2csc(Nc3cccc(C(F)(F)F)c3)n2)cc1)c1ccccc1,-23.8% (inactive)
9,c1cnc2c(Oc3ncnc4sccc34)cccc2c1,-17% (inactive)
10,O=C(COC(=O)C1C2CC3OC(=O)C1C3C2)Nc1ccc(Cl)cc1 (stereo not drawn),-17.9% (inactive)
11,C=CCN(c1cccc(C(F)(F)F)c1)S(=O)(=O)c1cccc(C(=O)OCC(=O)Nc2ccccc2)c1,-0.5% (inactive)
12,O=C(NC(=S)N1CCN(c2ccccc2)CC1)c1ccccc1,11.4% (active)
13,CCC(C)NC(=O)Cn1nc(C(F)(F)F)c2c1CCCC2 (stereo not drawn),-23.4% (inactive)
14,COc1ccc(NC(=O)c2ccc(NC3=NC4CS(=O)(=O)CC4S3)cc2)cc1 (stereo not drawn),-19.9% (inactive)
15,C=CCn1c(O)c(N=NC(=S)Nc2ccc(OC)c(Cl)c2)c2ccccc21,3.8% (active)
16,O=C1c2ccccc2C(=O)N1CCc1nc(-c2ccccn2)no1,-15.6% (inactive)
17,CC(=O)Nc1ccccc1NC(=O)C/C(C)=N/NC(=O)c1ccc([N+](=O)[O-])c(Cl)c1,-19% (inactive)
18,COc1ccc(NC(=O)c2onc(C)c2Cl)cc1,-22.4% (inactive)
19,Cc1nn(-c2ccc(Cl)cc2)c2sc(C(=O)c3c(N)n(C)c(=O)n(C)c3=O)cc12,-14.1% (inactive)
20,CCC(C)C(NC(=O)C(C)NC(=O)CNC(=O)CNC(=O)OCc1ccccc1)C(=O)OC (stereo not drawn),-19.3% (inactive)
21,CC1=NN(C(=O)c2ccc(Cl)cc2)C(O)(c2ccccc2)C1 (stereo not drawn),-5.5% (inactive)
22,Cc1ccc(SCc2ccc(C(=O)N3CCCC3)cc2)cc1,-13.9% (inactive)
23,COC(=O)c1ccc(Oc2ccc(S(=O)(=O)N3CCCCC3)cc2N)cc1,-21% (inactive)
24,CCc1nc2sc3c(c2c(=S)[nH]1)CC(C)(C)OC3,-13.3% (inactive)
25,CC(C)c1cccc(C(C)C)c1NC(=O)COC(=O)[C@H](C)NC(N)=O,-17.5% (inactive)
